Each structure is given as a SMILES string. Active and inactive are the calls of the source.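 The calls were made as follows: active = compound cutting the TRPC4 channel signal by more than 30% at some tested dose, with a fitted dose response curve; inactive = no inhibition at any dose, or no curve fitted.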

Short transient receptor potential channel 4 (Mus musculus), sequence (Q9QUQ5 whole entry, looked up): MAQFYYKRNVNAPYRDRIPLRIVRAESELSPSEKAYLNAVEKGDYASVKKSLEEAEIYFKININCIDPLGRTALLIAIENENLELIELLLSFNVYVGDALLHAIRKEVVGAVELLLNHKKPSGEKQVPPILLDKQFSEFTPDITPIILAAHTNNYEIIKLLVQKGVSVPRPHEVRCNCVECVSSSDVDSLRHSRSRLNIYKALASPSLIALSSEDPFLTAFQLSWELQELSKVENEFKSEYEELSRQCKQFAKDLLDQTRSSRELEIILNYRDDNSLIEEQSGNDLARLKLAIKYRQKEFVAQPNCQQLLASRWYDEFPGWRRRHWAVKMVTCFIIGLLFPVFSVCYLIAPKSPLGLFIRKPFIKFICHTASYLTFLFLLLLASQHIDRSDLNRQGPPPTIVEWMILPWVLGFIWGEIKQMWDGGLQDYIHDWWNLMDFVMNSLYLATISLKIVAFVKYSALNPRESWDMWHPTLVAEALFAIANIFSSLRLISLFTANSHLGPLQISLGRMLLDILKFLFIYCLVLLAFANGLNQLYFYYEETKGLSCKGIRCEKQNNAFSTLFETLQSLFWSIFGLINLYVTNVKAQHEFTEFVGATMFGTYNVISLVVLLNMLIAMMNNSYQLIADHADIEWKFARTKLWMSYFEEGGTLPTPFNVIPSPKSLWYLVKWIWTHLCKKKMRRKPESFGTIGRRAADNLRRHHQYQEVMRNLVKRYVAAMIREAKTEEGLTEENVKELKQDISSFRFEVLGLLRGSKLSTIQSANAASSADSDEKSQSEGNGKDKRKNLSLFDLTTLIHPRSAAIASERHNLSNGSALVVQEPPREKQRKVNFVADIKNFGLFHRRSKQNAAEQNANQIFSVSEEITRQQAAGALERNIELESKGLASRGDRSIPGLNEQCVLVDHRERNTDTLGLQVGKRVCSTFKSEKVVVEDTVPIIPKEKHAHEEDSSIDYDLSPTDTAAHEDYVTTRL

The test concerns the target Short transient receptor potential channel 4 (Mus musculus) (UniProt Q9QUQ5). In words: mouse TRPC4 blockers, membrane potential readout – cell-based, HEK293 TRPC4/mu-opioid, concentration-response, set 2, selectivity assay for TRPC6 selective inhibitor project, SAR follow-up (AID 504866). As to conditions: DAMGO, membrane potential dye; series mostly up to 20 µM.
In the case of `CC(C)N1CCN(Cc2ccc3nsnc3c2)CC1CCO` (stereo unspecified), the compound was called inactive.

Take `CSCc1cc(N(C)c2ccccc2)nc(-c2ccccn2)n1`: the compound was called inactive.

With `CSCc1cc(N2CCOCC2)nc(-c2ccccn2)n1`, the compound was called inactive. On to `CN1CCN(Cc2ccc3nsnc3c2)CC1CCO` (stereo unspecified), for which the call was inactive. For `OCCC1CN(Cc2ccc3nsnc3c2)CCN1CCCc1ccccc1` (stereo unspecified), the call was inactive. Consider `Clc1ccc(SCc2cc(N3CCCCC3)nc(-c3ccccn3)n2)cc1`, for which the compound was called inactive. For `O=S(=O)(Cc1cc(N2CCOCC2)nc(-c2ccccn2)n1)c1ccccc1` the value was “inactive”. To `CC(C)N1CCC(N2CCN(Cc3ccc4nsnc4c3)CC2CCO)CC1` (stereo unspecified) belongs “inactive”; to `O=S(=O)(Cc1cc(N2CCN(c3ccccc3)CC2)nc(-c2ccccn2)n1)c1ccccc1`, “inactive”; to `OCCC1CN(Cc2ccc3nsnc3c2)CCN1C1CCCC1` (stereo unspecified), “inactive”. As for `Cc1ccc(C)c(N2CCN(C(=O)c3ccc4nsnc4c3)CC2)c1`, the compound was called inactive.

Take `CC(C)CN1CCN(Cc2ccc3nsnc3c2)CC1CCO` (stereo unspecified): the call was inactive.

With `Cc1ccccc1CN1CCN(Cc2ccc3nsnc3c2)CC1CCO` (stereo unspecified), the call was inactive.

Regarding `Cc1cccc(CN2CCN(Cc3ccc4nsnc4c3)CC2CCO)n1` (stereo unspecified), the compound was classed as inactive.

For `CC(C)CCN1CCN(Cc2ccc3nsnc3c2)CC1CCO` (stereo unspecified), the compound was classed as inactive. On to `CN1CCC(N2CCN(Cc3ccc4nsnc4c3)CC2CCO)CC1` (stereo unspecified), for which the call was inactive.
